A selection: hits, their analogues and other compounds. The true share with any hit is near 2.5%.
14-3-3 Bad PPI: inhibitors of 14-3-3 zeta/Bad binding, primary screen, biochemical, TR-FRET, bovine 14-3-3 zeta; 14-3-3 protein zeta/delta (Bos taurus), P63103; TR-FRET 14-3-3zeta/Dy647-pBad peptide displacement, 1 h; inhibition, % at 21.7 µM; 220,000 compounds, 0.71% hits;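 active = inhibition above about 70%, limit read from the data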
Mcl1-Bid inh: Mcl-1/Bid binding inhibitors, primary screen, biochemical, TR-FRET, 1536-well. TR-FRET Mcl-1/Bid-Dy647 peptide binding. inhibition, % at 21.7 µM. 220,000 compounds, 0.97% hits. AID 1021, 2008;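 active = compounds that cut the binding signal by more than half at the single screening dose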;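 also: His-tagged Mcl-1 with europium anti-His antibody binding Bid BH3 peptide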
Target sequence (Q07820 whole entry, looked up): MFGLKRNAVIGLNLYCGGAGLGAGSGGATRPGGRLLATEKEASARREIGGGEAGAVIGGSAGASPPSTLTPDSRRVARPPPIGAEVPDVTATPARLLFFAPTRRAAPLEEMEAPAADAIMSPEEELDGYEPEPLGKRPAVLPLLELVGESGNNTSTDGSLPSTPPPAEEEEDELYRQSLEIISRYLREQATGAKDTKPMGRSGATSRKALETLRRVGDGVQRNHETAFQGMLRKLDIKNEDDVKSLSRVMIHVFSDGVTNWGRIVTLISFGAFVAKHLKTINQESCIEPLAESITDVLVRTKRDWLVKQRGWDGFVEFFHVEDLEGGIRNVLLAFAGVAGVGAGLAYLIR
Mcl1-Noxa inh: Mcl-1/Noxa binding inhibitors, primary screen, biochemical, TR-FRET, 1536-well; inhibition, % at 21.7 µM; TR-FRET Mcl-1/Noxa peptide binding, 2 h; 220,000 compounds, 1.5% hits;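 active = compounds that cut the protein-peptide binding signal by more than 50% relative to plate controls in a single-dose test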;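 also: His-tagged Mcl-1 with rhodamine Noxa BH3 peptide and terbium anti-His antibody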
Mcl-1 Bim block: inhibitors of Bim peptide binding to Mcl-1, primary screen, biochemical, bead-based flow cytometry, multiplex; Induced myeloid leukemia cell differentiation protein Mcl-1 (Homo sapiens), Q07820; Bim peptide-Mcl-1 binding; inhibition, % at 10 µM; 190,000 compounds, 0.1% hits; in the data active = inhibition above about 40%
MCL1-BIM inh: inhibitors of MCL1 binding to BIM-BH3, primary screen, biochemical, fluorescence polarization; Induced myeloid leukemia cell differentiation protein Mcl-1 (Homo sapiens), Q07820; GST-MCL1 / FITC-Bim-BH3 fluorescence polarization; inhibition, % at 10.9 µM; 320,000 compounds, 0.68% hits;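 active = inhibition above the mean inhibition of all tested compounds plus 3 SD, set per campaign, cut at about 40% in these data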;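 also: higher means more loss of mP so more displacement of Bim peptide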
BCLXL inh confirm: Bcl-xL inhibitors blocking Bim BH3 binding, confirmation, counter-screen for MCL1 inhibitor project, biochemical, fluorescence polarization; inhibition, % at 10.9 µM; shares compounds with MCL1-BIM inh; AID 2166, 2009; 1,700 compounds, 54% hits; GST-Bcl-xL / FITC-Bim BH3 peptide FP binding;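 active = inhibition above a cutoff equal to the mean inhibition of all tested compounds plus 3 SD, cut at about 30% in these data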
MCL1 inh confirm: inhibitors of MCL1 binding to BIM-BH3, confirmation, biochemical, fluorescence polarization, triplicate. 1,700 compounds, 61% hits. shares compounds with MCL1-BIM inh. inhibition, % at 10.9 µM. GST-MCL1 / FITC-Bim-BH3 fluorescence polarization;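 active = inhibition above the average of all tested compounds plus 3 SD, cut at about 40% in these data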
Hits are given with their value; - = inactive; . = no result shown; + = active, no number.

SMILES	14-3-3 Bad PPI	Mcl1-Bid inh	Mcl1-Noxa inh	Mcl-1 Bim block	MCL1-BIM inh	BCLXL inh confirm	MCL1 inh confirm
CCn1c(CSc2nnc3ccccn23)nc2cc(C(=O)O)ccc21	-	-	-	-	110.4	64.3	86.0
O=C(O)c1ccccc1C(=O)c1ccc(-c2ccccc2)cc1	.	.	.	.	-	.	.
COc1cccc(N/N=C/c2cccc(Br)c2O)c1	-	-	-	.	-	.	.
CCCn1c(/N=C/c2ccccc2O)nc2ccccc21	-	-	-	-	-	.	.
COc1cccc(-c2cccc(NC(=O)C3CCN(Cc4cnn(C)c4)CC3)c2)c1	.	.	.	.	-	.	.
CCCCN(C(=O)c1cccc(-n2cccc2)c1)c1c(N)n(Cc2ccccc2)c(=O)[nH]c1=O	.	.	.	.	78	-	-
CCN(c1ccc(F)cc1)S(=O)(=O)c1ccc2[nH]cc(C(=O)NCCCN3CCOCC3)c(=O)c2c1	-	-	-	-	-	.	.
Cc1ccnc(Nc2nc(-c3ccc(Cl)cc3)cs2)c1	.	.	.	.	52.2	-	-
COc1ccc(NC(=O)c2cc(-c3ccco3)nc3ccccc23)cc1S(=O)(=O)N1CCOCC1	-	-	101.1	.	42.5	38.2	-
COc1cccc(C2C=C(c3ccc(OC)cc3OC)Nc3nnnn32)c1 (configuration not stated)	.	-	-	-	51	-	-
COC(=O)c1c(-c2ccc(C)cc2)csc1NC(=O)c1c(-c2ccccc2)noc1C	-	-	-	-	-	.	.
O=C(NCC1CCCO1)c1cc(-c2ccco2)nc2ccccc12 (configuration not stated)	-	-	-	-	66.6	-	-
O=C1c2cccc(O)c2C(=O)c2c(O)cccc21	-	-	-	-	157.7	80.9	96.8
COc1ccc(/C=N/NC(=O)c2ccncc2)cc1[N+](=O)[O-]	-	-	-	-	-	.	.
CCN(CC)c1ccc2cc(NC(=O)CCC(=O)O)c(=O)oc2c1	-	-	-	-	113.3	106.2	118.3
Cc1cccc(NC(=O)c2ccc(N3CCCCC3)c([N+](=O)[O-])c2)n1	-	-	-	-	-	.	.
O=C(CSc1ccc(Cl)cc1)c1ccco1	-	-	-	-	63.5	-	75.2
Cc1ccccc1OCc1nc2ccc(S(=O)(=O)N3CCOCC3)cc2[nH]1	-	-	-	-	-	.	.
COc1cccc(NS(=O)(=O)c2ccc3c(c2)C2C=CCC2C(c2ccc(C(=O)O)cc2)N3)c1 (configuration not stated)	-	-	97	-	58	-	46
COc1ccc(C2Nc3cccc4cccc(c34)N2)cc1	-	-	-	-	-	.	.
O=C(Cc1ccccc1)N1CCN(S(=O)(=O)c2cccc([N+](=O)[O-])c2)CC1	-	-	-	-	-	.	.
COc1cc(/C=N/NC(=O)C(=O)NCc2ccco2)cc(Br)c1O	-	-	55.5	.	-	.	.
Cn1c(=O)cc2c3c(c(N4CCCCC4)ccc31)C(=O)c1ccccc1-2	-	-	-	.	152	112	143
Cc1cc(NC(=O)c2ccco2)ncc1NC(=O)CCc1ccccc1	-	-	-	-	-	.	.
CCOC(=O)C1Nc2ccc(C)cc2C2C=CCC12 (configuration not stated)	.	.	.	.	51	-	-
Nc1cc(Nc2ccc(Br)cc2)nc(N)n1	-	-	-	.	50.3	43.8	46.2
COc1ccc2oc(C(=O)N3CCN(S(=O)(=O)c4cccc([N+](=O)[O-])c4)CC3)c(C)c2c1	.	.	.	.	46	-	-
Cc1ccc(-c2cc(C(=O)N3CCN(c4ccc(F)cc4)CC3)c3ccccc3n2)o1	.	-	-	-	-	.	.
O=C(N/N=C/c1cccc(F)c1)c1cc(-c2ccco2)nc2ccccc12	-	-	90.5	-	73.6	-	63.6
